# Laboratory results as given in PubChem BioAssay AID686979 (National Center for Advancing Translational Sciences (NCATS), 2013).
# Screen size: about 420,000 compounds; about 50,000 (12%) were called active. Entries that show only a call come without a potency. Roughly 26% stayed inconclusive and do not appear here. Many of the other results were omitted from the sample, so actives are more common in it than they were. A number with no mark means an inactive call. The call rests on the fitted dose curve; in most records, active means well fitted inhibition curve with a large enough effect; inconclusive means small, poorly fitted or top-dose-only effect; inactive means flat fitted curve, though single readings scatter.
# Assay: qHTS for Inhibitors of human tyrosyl-DNA phosphodiesterase 1 (TDP1): qHTS in cells in presence of CPT; further: nearly all actives have a fitted effect of over 55% in size
# Conditions: chicken DT40 Tdp1-/-;hTDP1 cells + 20 nM CPT, ATP luminescence, 48 h; series mostly up to 46.2 µM
# In short: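 Cell growth measured by CellTiter-Glo luminescence after a minimum 48 h, 37 C compound exposure with 20 nM CPT in Tdp1-knockout DT40 cells stably expressing hTDP1, seeded 400/well; qHTS titration format.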
# Potency means the concentration at half of the fitted maximal effect.
Compound,Potency,"activity change, negative = growth inhibition"
Cc1ccc2c(c1)N(CC(=O)N1CCC(C)CC1)C(=O)c1cccnc1O2,inactive,–
CC(C)Oc1cc(F)ccc1-c1cc(C(=O)Nc2cccc(Cl)c2)[nH]n1,18.4 µM (active),–
COc1ccc(S(=O)(=O)N2CCSCC2)cc1,inactive,–
COc1ccc(-c2nnc(SC(C)C#N)o2)cc1 (stereo not drawn),inactive,–
COCC1CCCN(Cc2ccc3c(c2)CN(C(=O)c2ccnn2C)CCO3)C1 (stereo not drawn),–,-3.58% [at 9.04 µM]
COc1cccc(NC(=O)CSc2nnc(C3CCCCC3)n2N)c1,inactive,–
COc1cc(-c2cc3n(C)c(C)c(CCC(=O)Nc4ccc(F)cc4)c(=O)n3n2)cc(OC)c1OC,inactive,–
C=CCn1c(CNC(=O)c2ccco2)nnc1SCC(=O)c1ccc(OC)cc1,inactive,–
Cc1ccc(Cc2nnc(SCC(=O)Nc3ccccc3C)[nH]c2=O)cc1,inactive,–
CC/C(Cc1ccccc1)=N/NC(=O)CCn1nnc2ccccc21,inactive,–
CCOc1ccc(-c2cc3nc(C4CCN(C(=O)OC(C)(C)C)CC4)c(C(=O)Nc4ccc(C(=O)OC)cc4)cn3n2)cc1,inactive,–
COC(=O)c1ccc(NC(=O)c2cc(Cl)ccc2OC)cc1,inactive,–
Cc1ccc(C(=O)O)cc1N1C(=O)CCCC1=O,inactive,–
CCCCn1c(N)c(N(Cc2ccccc2OC)C(=O)COc2cc(C)ccc2Cl)c(=O)[nH]c1=O,inactive,–
COc1cc(OC)c(NC(=O)c2cc(S(=O)(=O)N3CCCC3)cn2C)cc1Cl,inactive,–
O=C(Nc1ccccc1)N1CCN(Cc2ccccc2)CC1,inactive,–
CCCCNC(=O)C1CCC(=O)N1CCc1ccccc1 (stereo not drawn),inactive,–
Cc1ccc(NC(=O)Nc2cccc(C(F)(F)F)c2)nc1,inactive,–
CN(C)c1ccc(/C=N/NC(=O)c2ccc(Cn3cc(Br)cn3)o2)cc1,inactive,–
CCOC(=O)c1ccc(NC(=O)CNC(=O)c2ccco2)cc1,inactive,–
O=C(NNC(=S)NC(=O)c1cn(-c2ccccc2)nc1-c1ccccc1)c1ccncc1,14.6 µM (active),–
C=C1C=C(C(F)F)n2ncc(C(=O)NCCc3ccccc3OC)c2N1,15.8 µM (active),–
Cc1cccn2c(=O)nc(SCC(=O)NCc3ccccc3Cl)nc12,inactive,–
Cn1c(=O)n(Cc2c(F)cccc2Cl)c(=O)c2c1nc1n2CCN1c1ccc(F)cc1,inactive,–
O=C(CN1C(=O)CCn2nc(-c3ccccc3)cc21)NCc1ccccc1,inactive,–
CC1CCCN(CC(=O)Nc2cc(Cl)ccc2Oc2ccccc2)C1 (stereo not drawn),25.9 µM (active),–

Compound,Potency,"activity change, negative = growth inhibition"
CN(C)C(=O)c1ccc(NC(=O)COC(=O)c2cc3c(s2)CCCCC3)cc1,inactive,–
CCCS(=O)(=O)NC(=O)C1(C)CCCN(C(=O)c2ccnc(Cl)c2)C1 (stereo not drawn),inactive,–
CC(=O)N1CCc2cc(Br)cc(S(=O)(=O)CCC(=O)Nc3c(C)n(C)n(-c4ccccc4)c3=O)c21,inactive,–
Cc1nn(-c2ccc(N3CCCCC3)nn2)c(C)c1CCC(=O)NCc1ccccc1F,inactive,–
COc1ccccc1CNc1ncncc1-c1cccnc1,inactive,–
COC(=O)Cc1c(-c2[nH]c3ccccc3c2CC(=O)OC)[nH]c2ccccc12,20.6 µM (active),–
CC(C)CC(CO)N1CCN(C(=O)c2ccc(Cl)cc2Cl)CCC1=O (stereo not drawn),inactive,–
CCNc1ncc2nc(CCc3ccccc3)c(=O)n(-c3ccc(OC)cc3)c2n1,inactive,–
O=C(/C=C/c1ccccc1)c1ccccc1O,10.3 µM (active),–
CC(=O)c1ccc(NC(=O)C(C)NCc2ccc(Cl)cc2)cc1 (stereo not drawn),inactive,–
CC1CCCCC1NC(=O)COC(=O)Cc1ccc(Cl)cc1 (stereo not drawn),inactive,–
CCNC(=O)c1cccc(NC(=O)C2CC(=O)N(CCc3ccccc3)C2)c1 (stereo not drawn),inactive,–
CC(C)[C@@H]1COC(c2cccc(C3=N[C@H](C(C)C)CO3)c2)=N1,20.6 µM (active),–
C=CCSc1nnc(NC(=O)c2ccc(NC(C)=O)cc2)s1,inactive,–
COc1ccc(/C=C2\SC(=S)N(CCC(=O)N3CCOCC3)C2=O)cc1OC,inactive,–
COc1ccc(CC(NC(C)=O)C(=O)N2CCN(C(=O)Nc3cccc(Cl)c3)CC2)cc1OC (stereo not drawn),inactive,–
COc1ccc(OC)c(Nc2nc3ccccc3n3cnnc23)c1,4.11 µM (active),–
O=C(CC1CCCCC1)NCc1ccco1,inactive,–
COc1cccc(-c2nn(C)c3sc(C(=O)N4CCN(c5ccccc5)CC4)cc23)c1,23.1 µM (active),–
Cc1ccc(-c2csc(NC(=O)C3=COCCO3)n2)cc1C,13 µM (active),–
Cc1nc2ccccc2n1CC(=O)N/N=C/c1cccs1,inactive,–
Cc1nnsc1C(=O)Nc1cccc(Cl)c1C,inactive,–
O=C(Nc1ccc(C(=O)O)c(O)c1)c1ccccc1,inactive,–
COc1cccc(-c2cnc(C(O)c3ccccc3OC)[nH]2)c1 (stereo not drawn),inactive,–
CC1(C(=O)OCC(=O)Nc2ncc(Cl)cc2Cl)CC1(Cl)Cl (stereo not drawn),inactive,–
O=C1CC(c2cccc(Cl)c2)CC(O)=C1C=Nc1ccccc1 (stereo not drawn),inactive,–

Compound,Potency,"activity change, negative = growth inhibition"
O=C(CSc1ccccn1)N1CCN(S(=O)(=O)c2ccc(Cl)cc2)CC1,inactive,–
CC(=O)Cc1nsc(NC(=O)c2csc3c2CCCC3)n1,inactive,–
Cc1ccc2nc(-c3ccc(O)cc3)c(Nc3ccc4c(c3)OCO4)n2c1,23.1 µM (active),–
O=C(Nc1ccncc1)c1ccc([N+](=O)[O-])cc1Cl,inactive,–
Nc1nnnn1/N=C/c1cc([N+](=O)[O-])ccc1O,inactive,–
CC(=O)N1C[C@@H](CO)[C@@H](N(C)C(=O)c2ccco2)C[C@H]1c1ccccc1,inactive,–
Cc1ccc2c(c1)N(CC(=O)NCCCN1CCCCC1)C(=O)c1cccnc1O2,inactive,–
C=CCOc1ccc(/C=C/C(=O)OCC(=O)NC2CCCCCC2)cc1,inactive,–
COc1cc(C(=O)N(Cc2ccc(C(C)C)cc2)C2CCS(=O)(=O)C2)cc(OC)c1OC (stereo not drawn),inactive,–
COc1ccc(NC(=O)C2COc3ccccc3O2)cc1 (stereo not drawn),inactive,–
CCSc1nnc2c(n1)OC(c1ccc(OCC(=O)O)cc1)Nc1ccccc1-2 (stereo not drawn),inactive,–
Clc1ccc(CN2CCCCCC2)cc1Cl,inactive,–
CC1(C(=O)O)CCCN(C(=O)/C=C/c2ccccc2)C1 (stereo not drawn),inactive,–
COc1ccccc1-n1c(CNC(=O)c2ccccc2)nnc1SCC(=O)Nc1nnc(C)s1,inactive,–
O=C(NCCN1CCOCC1)/C(=C/c1ccc(F)cc1)NC(=O)c1ccccc1,inactive,–
COC(=O)COc1ccc2c(c1C)O/C(=C\c1ccco1)C2=O,inactive,–
Cc1ccc(S(=O)(=O)n2cccc2CO)cc1,inactive,–
COc1ccccc1OC(C)C(=O)Nc1ccc(S(=O)(=O)Nc2nccs2)cc1 (stereo not drawn),inactive,–
Cc1[nH]n(-c2ccccc2)c(=O)c1N=Nc1ccccc1C(=O)N1CCCCC1,inactive,–
CC(C)C[C@H](NC(=O)Nc1cccc(C(F)(F)F)c1)C(=O)O,inactive,–
CCc1nn(CC(=O)N2CCN(CC)CC2)c(=O)c2cccn12,inactive,–
Cn1ccc(=Nc2ccc(NC(=O)c3ccc(N=c4ccn(C)c5ccc([N+](=O)[O-])cc45)cc3)cc2)cc1,3.66 µM (active),–
COc1cccc(Cn2c(=O)cnc3cncnc32)c1,1.46 µM (active),–
COc1cccc(CNC(=O)c2cc(=O)[nH]c3ccc(S(=O)(=O)N4CCCCC4)cc23)c1,inactive,–
Cc1cnc(NC(=O)c2ccc(Cl)nc2)s1,inactive,–
COc1ccc(CC(=O)NCc2nnc(SCC(=O)Nc3ncc(C)s3)n2C)cc1,16.4 µM (active),–

Compound,Potency,"activity change, negative = growth inhibition"
Nc1nc(SCc2cccc(Br)c2)n[nH]1,inactive,–
CN(C(=O)c1cccc([N+](=O)[O-])c1)c1ccccc1C(=O)NCc1ccccc1,inactive,–
O=C(NC1CC1)C1CCCN(C(=O)NC2CCCCC2)C1 (stereo not drawn),inactive,–
O=C(COC(=O)c1ccc(S(=O)(=O)N2CCCCCC2)cc1)Nc1ccccc1C(F)(F)F,inactive,–
Cc1noc(C)c1C(=O)NCC1COc2ccccc2O1 (stereo not drawn),inactive,–
CSCCC(Nc1ccc(S(=O)(=O)N2CCOCC2)cc1[N+](=O)[O-])C(=O)OCC(=O)N(C(C)C)C(C)C (stereo not drawn),inactive,–
CSc1nsc(SCC(=O)Nc2cc(C(=O)O)ccc2C)n1,inactive,–
COCC1CCN(C(=O)C2CCC(=O)N(Cc3cccc(C(F)(F)F)c3)C2)CC1 (stereo not drawn),inactive,–
CCOC(=O)C1(CCOc2ccccc2)CCN(Cc2ccc(C#CCCO)cc2)CC1,18.4 µM (active),–
CN1CCN(Cc2c(C(=O)N3CCc4ccccc4C3)nc3ccc(Cl)cn23)CC1,inactive,–
COc1ccc(OC)c(C(=O)NC2CCCc3c2cnn3-c2cc(C)cc(C)c2)c1 (stereo not drawn),29.1 µM (active),–
S=C(Nc1ccc(Cl)cc1Cl)N1CCCC1,inactive,–
Cc1ccc(CNC(=O)CCc2c(C)nc3nc(CNC(=O)OC(C)(C)C)nn3c2C)cc1,inactive,–
O=C(COc1ccc(NC(=O)c2ccccc2[N+](=O)[O-])cc1)c1ccc(F)cc1,inactive,–
COc1cc2c(cc1OC)C(Cc1cc(OC)c(OC)cc1[N+](=O)[O-])=NCC2,5.17 µM (active),–
CCCNC(=O)C1(C)CCN(C(=O)c2ccccc2OC(F)(F)F)C1 (stereo not drawn),inactive,–
Cc1ccccc1NC(=O)Cc1nc(COC(=O)c2cccnc2Cl)cs1,inactive,–
CCCCCn1c(SCCC(C)C)nc2c1c(=O)[nH]c(=O)n2C,inactive,–
CC1=CCC2C(=O)N(c3cccc(C(=O)NC(C)c4ccccc4)c3)C(=O)C2C1 (stereo not drawn),inactive,–
O=C(Nc1ccc2c(c1)nc1n2CCCCC1)c1cc(S(=O)(=O)N2CCOCC2)ccc1Cl,11.6 µM (active),–
O=C(NC1CC(=O)N(c2ccc(Cl)cc2)C1)C1CCCC1 (stereo not drawn),inactive,–
CNC(=O)Nc1cc(C(C)(C)C)no1,16.4 µM (active),–
Nc1ccccc1C(=O)NC1CCCCNC1=O (stereo not drawn),inactive,–
O=C(CN1CCOCC1)Nc1cc(Cl)ccc1Cl,inactive,–
O=C(CCN1Cc2ccccc2OC(c2ccccc2)C1)N[C@@H]1CS(=O)(=O)C[C@H]1O (stereo partly drawn),–,2.04% [at 9.04 µM]
